The results in this text go back to PubChem BioAssay (EPA / NIEHS).

Results filed as inconclusive are left out. The source made the active and inactive calls. The calls were made as follows, unless noted: active = hit-call score of the fitted dose curve at least 0.9, where 1 is the maximum; inconclusive = response in the unintended direction; inactive = score below 0.9.

As usually defined, the AC50 is the midpoint of the concentration-response curve, whichever way the signal moves.

Assay [1] can be described thus: CEETOX_H295R_TESTO_noMTC: CeeTox H295R High-throughput Steroidogenesis Assay for Testosterone (TESTO), maximum tolerated concentration (MTC) filtered results only (AID 2283924; active = hit-call score of the fitted dose curve at least 0.9, where 1 is the maximum; inactive = score below 0.9). The note with it: actives raise or lower the signal. The procedure, abridged: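 H295R cells prestimulated 48 h with 10 uM forskolin, then exposed 48 h to chemicals in 0.1% DMSO final. Testosterone in medium quantified by MTBE extraction and HPLC-MS/MS; bidirectional fit versus DMSO, concentrations […] filtered by MTT-based maximum tolerated concentration.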

The target in assay [2] is PGR (gene 5241) (UniProt P06401). Nature of the assay: TOX21_PR_BLA_Followup_Antagonist_ratio: Tox21 HEK293 Progesterone Receptor (PR) Antagonism Beta-lactamase Follow-Up Assay, Ratio (AID 2283934). The procedure, abridged:
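HEK293T PR-UAS-bla, 2% CS-FBS; 6 hr plating, then cpd + R5020 (1 nM final), 16 hr 37C/5% CO2. B/G FRET substrate 2 h RT. Ratio ch2/ch1 vs DMSO; CellTiter-Glo viability multiplexed, autofluorescence checked.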

Assay [3] in a line: TOX21_PR_BLA_Followup_Antagonist_viability: Viability Assessment in the Tox21 HEK293 Progesterone Receptor (PR) Antagonism Beta-lactamase Follow-Up Assay (AID 2283936).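 Also: hits lower the luminescence signal meaning cytotoxicity.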 The procedure, abridged:
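PR-UAS-bla HEK293T cells (3,000/well, 2% charcoal-stripped FBS) given compound plus R5020 agonist, 16 h at 37C. CellTiter-Glo added after bla read, 30 min at room temperature; luminescence loss indicates cytotoxicity.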

Assay [4] is described as follows: TOX21_PR_LUC_Followup_Antagonist_viability: Viability Assessment in the Tox21 HEK293 Progesterone Receptor (PR) Antagonism Luciferase Follow-Up Assay (AID 2283940). The procedure, abridged: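 Multiplexed viability counter-screen: after 5 days in charcoal-stripped-FBS medium, HEK293-PR-A-luc cells are plated, pinned with DMSO-dissolved compounds for 16 h at 37C, and ATP content is quantified luminescently via CellTiter-Glo.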

Assay [5] is described as follows: TOX21_PR_LUC_Followup_Agonist_viability: Viability Assessment in the Tox21 HEK293 Progesterone Receptor (PR) Agonism Luciferase Follow-Up Assay (AID 2283941).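 Also: loss of signal means cytotoxicity so actives lower viability.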 The method, boiled down: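 Cells were kept 5 days in charcoal-stripped serum medium before plating HEK293-PR-A-luc at 3,000 cells/well. After 5 h they received DMSO-dissolved compound and incubated 16 h at 37C. Viability was taken from CellTiter-Glo ATP luminescence.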

A short description of assay [6]: TOX21_PR_BLA_Followup_Agonist_viability: Viability Assessment in the Tox21 HEK293 Progesterone Receptor (PR) Agonism Beta-lactamase Follow-Up Assay (AID 2283935).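 Also: signal loss means lower viability so actives are cytotoxic.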 The method, boiled down:
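HEK293T PR-UAS-bla, 3,000 cells/well, 2% CS-FBS; 6 hr pre-incubation; cpd in DMSO, 16 hr 37C; LiveBLAzer 2 hr RT, then CellTiter-Glo 30 min RT, luminescence. Decrease = lost viability.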

Assay [7] has as its target PGR (gene 5241) (UniProt P06401). Nature of the assay: TOX21_PR_LUC_Followup_Antagonist: Tox21 HEK293 Progesterone Receptor (PR) Antagonism Luciferase Follow-Up Assay (AID 2283938).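 Also: curve fitted upward as signal gain over DMSO baseline despite antagonist label.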 The procedure, abridged: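 HEK293-PR-A-luc cells were precultured 5 days in medium with 10% charcoal-stripped FBS, seeded 3,000/well, then exposed to compounds in DMSO for 16 h at 37C. Luciferase was read by ONE-Glo luminescence after 30 min at room temperature.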

Assay [8] has as its target Thyroid hormone receptor alpha (Rattus norvegicus) + Thyroid hormone receptor beta (Rattus norvegicus) (UniProt P18113+P63059). Nature of the assay: TOX21_TR_LUC_GH3_Agonist_Followup: Tox21 GH3 Thyroid Hormone Receptor Agonism Luciferase Follow-Up Assay (AID 2283939). The protocol:
TOX21_TR_LUC_GH3_Agonist_Followup is a secondary assay for specificity for the TOX21_TR_LUC_GH3_Agonist assay. TOX21_TR_LUC_GH3_Agonist_Followup is a cell-based, single-readout assay that uses GH3, a rat pituitary gland cell line, with measurements taken at 28 hours after chemical dosing in a 1536-well plate.TOX21_TR_LUC_GH3_Agonist_Followup is one of one assay component(s) measured or calculated from the TOX21_TR_LUC_GH3_Agonist_Followup assay. It is designed to make measurements of luciferase induction, a form of inducible reporter, as detected with bioluminescence signals by […] technology.Data from the assay component TOX21_TR_LUC_GH3_Agonist_Followup was analyzed into 1 assay endpoint. This assay endpoint, TOX21_TR_LUC_GH3_Agonist_Followup, was analyzed in the positive analysis fitting direction relative to DMSO as the negative control and baseline of activity. Using a type of inducible reporter, gain-of-signal activity can be used to understand changes in the reporter gene as they relate to the gene THRA and THRB in the GH3 cell line using a luciferase reporter. Furthermore, this assay endpoint can be referred to as a primary readout, because the performed assay has only produced 1 assay endpoint. This assay endpoint is designated followup because it was a confirmatory screen following the primary qHTS assay. […]

A further assay addresses THRA (gene 7067) (UniProt P10827). Nature of the assay: TOX21_TRA_COA_Agonist_Followup_ratio: Tox21 Thyroid Hormone Receptor alpha Agonism through Coactivator Recruitment Follow-Up Assay, Ratio (AID 2283948; active = hit-call score of the fitted dose curve at least 0.9, where 1 is the maximum; inactive = score below 0.9). The method, boiled down: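 Read-out is the 520/495 nm emission ratio (ex 340 nm), scaled between DMSO-only wells as 0% and T3 wells as 100%. It reflects fluorescein-SRC-2 peptide recruitment to GST-TRα LBD detected via terbium anti-GST antibody.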

PGR (gene 5241), sequence (P06401 whole entry, looked up): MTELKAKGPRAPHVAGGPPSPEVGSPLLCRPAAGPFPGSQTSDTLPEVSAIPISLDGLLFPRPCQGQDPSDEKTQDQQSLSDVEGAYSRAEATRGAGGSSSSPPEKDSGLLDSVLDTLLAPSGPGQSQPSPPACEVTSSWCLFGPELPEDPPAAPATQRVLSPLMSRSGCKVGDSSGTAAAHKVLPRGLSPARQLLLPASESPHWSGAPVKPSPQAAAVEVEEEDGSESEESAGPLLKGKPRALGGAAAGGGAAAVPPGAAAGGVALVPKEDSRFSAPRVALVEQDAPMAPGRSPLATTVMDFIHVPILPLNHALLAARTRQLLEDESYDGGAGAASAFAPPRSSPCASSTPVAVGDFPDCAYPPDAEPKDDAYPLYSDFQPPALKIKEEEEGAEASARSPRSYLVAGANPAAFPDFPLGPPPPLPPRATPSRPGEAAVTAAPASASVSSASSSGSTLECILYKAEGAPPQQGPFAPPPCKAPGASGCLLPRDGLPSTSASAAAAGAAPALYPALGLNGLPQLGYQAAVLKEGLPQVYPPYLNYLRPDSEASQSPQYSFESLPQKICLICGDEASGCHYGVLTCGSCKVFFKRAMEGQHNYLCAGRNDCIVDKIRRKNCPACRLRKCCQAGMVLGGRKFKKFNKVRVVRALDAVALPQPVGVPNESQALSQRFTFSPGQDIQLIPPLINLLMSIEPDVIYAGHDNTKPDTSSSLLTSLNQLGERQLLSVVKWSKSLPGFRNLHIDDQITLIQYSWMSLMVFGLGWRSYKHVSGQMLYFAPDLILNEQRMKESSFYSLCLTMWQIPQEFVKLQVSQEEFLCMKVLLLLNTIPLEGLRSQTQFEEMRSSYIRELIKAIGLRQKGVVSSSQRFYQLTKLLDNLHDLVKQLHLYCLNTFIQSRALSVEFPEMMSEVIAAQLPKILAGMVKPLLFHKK
THRA (gene 7067), sequence (P10827 whole entry, looked up, the tested form may be a part): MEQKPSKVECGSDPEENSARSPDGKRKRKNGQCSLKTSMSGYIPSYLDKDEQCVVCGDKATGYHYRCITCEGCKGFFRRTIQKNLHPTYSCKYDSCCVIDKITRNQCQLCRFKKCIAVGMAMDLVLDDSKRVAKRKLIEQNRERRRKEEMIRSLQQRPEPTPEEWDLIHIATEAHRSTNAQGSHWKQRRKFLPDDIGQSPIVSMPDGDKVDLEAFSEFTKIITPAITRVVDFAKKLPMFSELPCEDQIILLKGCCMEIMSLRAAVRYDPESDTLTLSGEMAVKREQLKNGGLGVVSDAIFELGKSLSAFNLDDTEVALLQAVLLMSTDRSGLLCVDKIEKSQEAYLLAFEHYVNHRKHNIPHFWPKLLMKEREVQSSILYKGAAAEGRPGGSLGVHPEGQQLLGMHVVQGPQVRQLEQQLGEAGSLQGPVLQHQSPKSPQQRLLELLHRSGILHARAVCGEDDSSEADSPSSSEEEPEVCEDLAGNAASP
Thyroid hormone receptor alpha (Rattus norvegicus) + Thyroid hormone receptor beta (Rattus norvegicus), sequence (P63059 whole entry, looked up): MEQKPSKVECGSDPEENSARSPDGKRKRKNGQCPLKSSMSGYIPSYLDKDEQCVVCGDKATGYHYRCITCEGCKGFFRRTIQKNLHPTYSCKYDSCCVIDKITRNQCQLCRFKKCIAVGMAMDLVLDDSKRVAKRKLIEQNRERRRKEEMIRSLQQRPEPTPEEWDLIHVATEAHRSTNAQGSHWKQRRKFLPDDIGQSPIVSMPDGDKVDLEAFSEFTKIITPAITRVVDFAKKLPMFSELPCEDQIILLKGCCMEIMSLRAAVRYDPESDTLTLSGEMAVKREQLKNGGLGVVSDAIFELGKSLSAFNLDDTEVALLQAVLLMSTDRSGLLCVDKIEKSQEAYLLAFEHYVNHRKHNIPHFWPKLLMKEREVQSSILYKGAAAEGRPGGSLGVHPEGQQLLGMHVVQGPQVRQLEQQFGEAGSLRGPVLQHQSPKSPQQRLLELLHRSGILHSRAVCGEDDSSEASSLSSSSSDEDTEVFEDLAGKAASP
Thyroid hormone receptor alpha (Rattus norvegicus) + Thyroid hormone receptor beta (Rattus norvegicus), sequence (P18113 whole entry, looked up): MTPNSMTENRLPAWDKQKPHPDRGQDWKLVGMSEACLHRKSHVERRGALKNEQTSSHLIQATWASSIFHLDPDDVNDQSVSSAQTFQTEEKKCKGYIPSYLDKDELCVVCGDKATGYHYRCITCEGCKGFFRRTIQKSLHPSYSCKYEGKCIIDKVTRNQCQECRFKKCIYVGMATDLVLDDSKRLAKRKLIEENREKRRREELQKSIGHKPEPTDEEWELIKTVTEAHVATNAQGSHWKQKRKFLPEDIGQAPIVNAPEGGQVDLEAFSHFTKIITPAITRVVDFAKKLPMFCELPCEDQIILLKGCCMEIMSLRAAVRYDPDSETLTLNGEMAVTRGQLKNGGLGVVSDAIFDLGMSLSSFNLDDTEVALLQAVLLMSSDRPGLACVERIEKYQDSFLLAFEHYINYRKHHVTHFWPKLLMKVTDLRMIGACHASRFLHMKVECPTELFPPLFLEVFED

For the compound `Cc1nc(-c2ccccn2)ncc1C(=O)Nn1cc(C)c2cc(F)ccc21`, the AC50 in assay [1] is 11.5 µM (active).
Take `NC(=O)N(O)[C@@H]1COc2cc(OCc3ccccc3)ccc21`: the outcome (in the assay with PGR (gene 5241) [2]; in [3]; in [4]; in [5]) was inactive.
Turning to `CC(C)C(=O)Nc1ccc([N+](=O)[O-])c(C(F)(F)F)c1`, the AC50 with PGR (gene 5241) [2] is 46.1 µM (active). The compound was called inactive (in [6]; in [3]; with PGR (gene 5241) [7]; in assay [4]; in assay [5]).
Regarding `Cn1c(=O)c2[nH]cnc2n(C)c1=O`, the result (in assay [8]; with THRA (gene 7067)) was inactive.
Take `O=c1[nH]cnc2c1ncn2[C@H]1CC[C@@H](CO)O1`: in the assay with THRA (gene 7067), the result was inactive.
